Records with an inconclusive call do not appear. The source made the active and inactive calls. Unless noted, calls come from the whole dose curve; as a rule, active = well fitted curve in the direction sought with a large enough effect in the repeat runs; inconclusive = weak or mixed curves; inactive = no such curve, though single readings can be large; an effect the other way counts as inactive or inconclusive.
Key:
[1] = qHTS assay to identify small molecule antagonists of the thyroid receptor (TR) signaling pathway (AID 743065); note: nearly all actives have a fitted effect of over 55% in size; note: potency is the fitted concentration of half-maximal effect
Summary of the method: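 Antagonism measured as loss of luciferase signal in GH3 cells stably carrying a TRE-luciferase reporter, co-treated with compound and T3 (1 nM final) for 23.5 h at 37 C. Viability was read in the same well by CellTiter-Fluor.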

[2] = system: thyroid hormone receptor (rat, GH3 cells); assay: qHTS assay to identify small molecule agonists of the thyroid receptor (TR) signaling pathway (AID 743066; calls by dose curve)
[3] = biological target: Estrogen receptor (Homo sapiens) (UniProt P03372); assay: qHTS assay to identify small molecule antagonists of the estrogen receptor alpha (ER-alpha) signaling pathway (AID 743069; active = well fitted curve in the direction sought with a large enough effect in the signal ratio in the repeat runs, not every such curve was filed as active; the % refers to the signal ratio)
Summary of the method: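 ER-alpha-UAS-bla GripTite HEK293 line; 2% charcoal-stripped FBS overnight; plated, 4 hr 37C/5% CO2; cpd in DMSO + 17beta-estradiol, 18 hr 37C; LiveBLAzer B/G FRET substrate 2 hr RT; fluorescence intensity.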

[4] = qHTS assay to identify small molecule antagonists of the estrogen receptor alpha (ER-alpha) signaling pathway - cell viability counter screen (AID 743074; calls by dose curve;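 note: HEK293 cells carrying ER-alpha-UAS-bla reporter stimulated with 17beta-estradiol; nearly all actives have a fitted effect of over 45% in size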)
[5] = biological target: Estrogen receptor (Homo sapiens) (UniProt P03372); assay: qHTS assay to identify small molecule agonists of the estrogen receptor alpha (ER-alpha) signaling pathway (AID 743075; calls by dose curve;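 note: HEK293 GripTite cells with ER-alpha and UAS-driven beta-lactamase reporter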)
[6] = biological target: Estrogen receptor (Homo sapiens) (UniProt P03372); assay: qHTS assay to identify small molecule agonists of the estrogen receptor alpha (ER-alpha) signaling pathway using the BG1 cell line (AID 743079); note: nearly all actives have a fitted effect of over 20% in size; note: potency is the fitted concentration of half-maximal effect
[7] = qHTS assay to identify small molecule antagonists of the estrogen receptor alpha (ER-alpha) signaling pathway using the BG1 cell line (AID 743080; calls by dose curve;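 note: BG1 cells stimulated with 17beta-estradiol alongside compound; series mostly up to about 70 µM; nearly all actives have a fitted effect of over 25% in size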)
Summary of the method: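 BG1-Luc-4E2 cells (endogenous full-length ER-alpha, 4xERE luciferase) hormone-starved 5 days in charcoal-stripped FBS, plated 4,000/well for 24 h, then compound plus 17beta-estradiol for 21.5 h at 37 C; ONE-Glo luminescence read.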

[8] = qHTS assay to identify small molecule antagonists of the estrogen receptor alpha (ER-alpha) signaling pathway using the BG1 cell line - cell viability counter screen (AID 743081);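 note: compound given together with 17beta-estradiol as the ER stimulus; series mostly up to about 70 µM; nearly all actives have a fitted effect of over 45% in size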
[9] = biological target: Aromatase (Homo sapiens) (UniProt P11511); assay: qHTS assay to identify aromatase inhibitors (AID 743083); note: series mostly up to about 70 µM; nearly all actives have a fitted effect of over 55% in size
[10] = qHTS assay to identify aromatase inhibitors - cell viability counter screen (AID 743084);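 note: cells stimulated with testosterone during compound exposure; nearly all actives have a fitted effect of over 55% in size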
[11] = biological target: Aryl hydrocarbon receptor (Homo sapiens) (UniProt P35869); assay: qHTS assay to identify small molecule that activate the aryl hydrocarbon receptor (AhR) signaling pathway (AID 743085); note: nearly all actives have a fitted effect of over 15% in size; note: potency is the fitted concentration of half-maximal effect;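 for activation: HG2L7.5c1 human HepG2 liver cells with stably integrated DRE-driven firefly reporter; series mostly up to about 70 µM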
Summary of the method: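 Compounds were tested in HepG2 hepatocellular carcinoma cells harbouring a stably integrated luciferase gene under control of 20 DREs. Increased reporter signal after 24 h treatment at 37C was taken as AhR activation.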

[12] = qHTS assay to identify small molecule that activate the aryl hydrocarbon receptor (AhR) signaling pathway - cell viability counter screen (AID 743086);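 note: HepG2 liver cells carrying the AhR DRE luciferase reporter; series mostly up to about 70 µM; nearly all actives have a fitted effect of over 45% in size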
Summary of the method: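 Cytotoxicity counter screen: CellTiter-Fluor signal (30 min, 37 C) in 4000 HepG2 cells/well carrying the DRE-luciferase reporter, following 24 h compound exposure at 37 C.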

[13] = biological target: Peroxisome proliferator-activated receptor gamma (Homo sapiens) (UniProt P37231); assay: qHTS assay to identify small molecule antagonists of the peroxisome proliferator-activated receptor gamma (PPARg) signaling pathway (AID 743191; calls by dose curve; note: series mostly up to about 63 µM; nearly all actives have a fitted effect of over 30% in size)
Summary of the method: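 Beta-lactamase reporter under UAS control in HEK293H PPARg-bla cells; compound treatment 17 h at 37C. Read-out: fluorescence intensity after 1 h room-temperature incubation with LiveBLAzer B/G FRET substrate.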

[14] = qHTS assay to identify small molecule antagonists of the peroxisome proliferator-activated receptor gamma (PPARg) signaling pathway - cell viability counter screen (AID 743194); note: nearly all actives have a fitted effect of over 55% in size
Summary of the method: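 Viability was measured as CellTiter-Glo luminescence in GeneBLAzer PPARg UAS-bla HEK293H cells. These cells had been exposed 17 h at 37 C to compounds together with rosiglitazone at 50 nM final, with the beta-lactamase readout taken in the same wells.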

[15] = qHTS assay for small molecule agonists of the antioxidant response element (ARE) signaling pathway (AID 743202; active = well fitted activation curve with a large enough effect in the signal ratio in the repeat runs, not every such curve was filed as active; the % refers to the signal ratio)
Summary of the method: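 Quantitative high-throughput format in HepG2 cells bearing an integrated ARE-beta-lactamase reporter. Compound exposure lasted 16 h at 37 C, and fluorescence was read 2 h after adding LiveBLAzer B/G substrate at room temperature.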

[16] = qHTS assay for small molecule agonists of the antioxidant response element (ARE) signaling pathway - cell viability counter screen (AID 743203; calls by dose curve; note: nearly all actives have a fitted effect of over 55% in size)
Summary of the method: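 Following 16 hrs of compound treatment at 37C, HepG2 cells with an ARE-controlled beta-lactamase gene were lysed with CellTiter-Glo. Luminescence was read after 30 min at room temperature.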

[17] = qHTS assay for small molecule activators of the heat shock response signaling pathway - cell viability counter screen (AID 743209); note: nearly all actives have a fitted effect of over 50% in size
Summary of the method: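 Readout: CellTiter-Glo luminescence, 30 min at room temperature. System: HSE-bla HeLa cells, 1500/well, plated overnight. Treatment: compounds in DMSO, 5 h at 37 C.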

[18] = qHTS assay for small molecule activators of the heat shock response signaling pathway (AID 743210; active = well fitted activation curve with a large enough effect in the signal ratio in the repeat runs, with a control signal flat, not every such curve was filed as active; the % refers to the signal ratio;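 note: HeLa cells with beta-lactamase reporter driven by heat shock elements; series mostly up to about 63 µM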)
Summary of the method: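 HeLa HSE-bla cells, overnight plating; cpd in DMSO 5 h, 37 C; LiveBLAzer B/G FRET substrate 2.5 h RT; fluorescence intensity read.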

[19] = biological target: Peroxisome proliferator-activated receptor gamma (Homo sapiens) (UniProt P37231); assay: qHTS assay to identify small molecule agonists of the peroxisome proliferator-activated receptor gamma (PPARg) signaling pathway (AID 743094; active = well fitted activation curve with a large enough effect in the signal ratio in the repeat runs, not every such curve was filed as active; the % refers to the signal ratio)
Summary of the method: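 Compounds dissolved in DMSO were added to PPARg UAS-bla HEK293H cells for 17 h at 37C, and reporter expression was quantified by fluorescence intensity after 1 h with LiveBLAzer B/G FRET substrate.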

Measured: Potency

Chain of Aromatase (Homo sapiens) (P11511 whole entry, looked up): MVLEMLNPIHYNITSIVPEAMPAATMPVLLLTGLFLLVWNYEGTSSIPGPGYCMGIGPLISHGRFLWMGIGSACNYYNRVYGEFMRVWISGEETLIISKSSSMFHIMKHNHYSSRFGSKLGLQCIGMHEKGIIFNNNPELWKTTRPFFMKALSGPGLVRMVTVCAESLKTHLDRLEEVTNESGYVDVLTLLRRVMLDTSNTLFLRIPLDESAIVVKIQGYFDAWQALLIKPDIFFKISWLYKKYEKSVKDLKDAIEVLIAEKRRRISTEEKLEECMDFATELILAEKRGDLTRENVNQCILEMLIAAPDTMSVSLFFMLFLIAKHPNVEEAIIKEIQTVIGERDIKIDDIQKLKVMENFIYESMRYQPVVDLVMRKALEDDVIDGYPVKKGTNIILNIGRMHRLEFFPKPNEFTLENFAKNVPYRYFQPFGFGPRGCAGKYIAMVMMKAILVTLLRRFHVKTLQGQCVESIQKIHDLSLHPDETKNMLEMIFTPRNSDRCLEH
Chain of Estrogen receptor (Homo sapiens) (P03372 whole entry, looked up): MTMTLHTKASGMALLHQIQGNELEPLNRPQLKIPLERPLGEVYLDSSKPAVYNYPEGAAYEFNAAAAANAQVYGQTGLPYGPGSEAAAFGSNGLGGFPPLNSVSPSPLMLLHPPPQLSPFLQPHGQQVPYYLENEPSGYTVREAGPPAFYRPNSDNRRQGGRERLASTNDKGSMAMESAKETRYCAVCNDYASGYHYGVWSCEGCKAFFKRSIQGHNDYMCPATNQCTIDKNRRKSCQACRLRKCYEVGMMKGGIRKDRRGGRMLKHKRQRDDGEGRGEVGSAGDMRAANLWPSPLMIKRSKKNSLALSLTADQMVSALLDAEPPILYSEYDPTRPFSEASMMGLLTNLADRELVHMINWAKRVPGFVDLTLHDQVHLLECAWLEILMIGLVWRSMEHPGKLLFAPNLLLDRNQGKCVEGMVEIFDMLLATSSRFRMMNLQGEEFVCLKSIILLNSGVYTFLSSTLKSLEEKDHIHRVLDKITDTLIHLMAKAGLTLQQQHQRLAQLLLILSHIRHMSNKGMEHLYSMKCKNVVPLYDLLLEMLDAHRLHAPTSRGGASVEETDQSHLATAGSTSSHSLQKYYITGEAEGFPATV
Chain of Peroxisome proliferator-activated receptor gamma (Homo sapiens) (P37231 whole entry, looked up): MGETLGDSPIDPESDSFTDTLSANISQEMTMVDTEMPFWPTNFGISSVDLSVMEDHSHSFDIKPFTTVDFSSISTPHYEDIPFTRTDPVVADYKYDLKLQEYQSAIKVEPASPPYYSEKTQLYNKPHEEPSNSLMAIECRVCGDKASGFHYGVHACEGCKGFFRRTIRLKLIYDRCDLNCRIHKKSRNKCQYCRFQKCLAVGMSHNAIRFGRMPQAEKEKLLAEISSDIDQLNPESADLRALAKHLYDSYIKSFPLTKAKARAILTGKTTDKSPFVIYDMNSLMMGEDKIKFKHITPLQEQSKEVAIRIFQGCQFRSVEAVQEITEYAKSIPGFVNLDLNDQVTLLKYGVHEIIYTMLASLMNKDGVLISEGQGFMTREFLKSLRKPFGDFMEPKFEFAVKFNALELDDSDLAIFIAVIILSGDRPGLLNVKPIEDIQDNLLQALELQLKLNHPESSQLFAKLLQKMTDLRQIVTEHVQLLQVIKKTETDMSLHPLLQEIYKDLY
Chain of Aryl hydrocarbon receptor (Homo sapiens) (P35869 whole entry, looked up): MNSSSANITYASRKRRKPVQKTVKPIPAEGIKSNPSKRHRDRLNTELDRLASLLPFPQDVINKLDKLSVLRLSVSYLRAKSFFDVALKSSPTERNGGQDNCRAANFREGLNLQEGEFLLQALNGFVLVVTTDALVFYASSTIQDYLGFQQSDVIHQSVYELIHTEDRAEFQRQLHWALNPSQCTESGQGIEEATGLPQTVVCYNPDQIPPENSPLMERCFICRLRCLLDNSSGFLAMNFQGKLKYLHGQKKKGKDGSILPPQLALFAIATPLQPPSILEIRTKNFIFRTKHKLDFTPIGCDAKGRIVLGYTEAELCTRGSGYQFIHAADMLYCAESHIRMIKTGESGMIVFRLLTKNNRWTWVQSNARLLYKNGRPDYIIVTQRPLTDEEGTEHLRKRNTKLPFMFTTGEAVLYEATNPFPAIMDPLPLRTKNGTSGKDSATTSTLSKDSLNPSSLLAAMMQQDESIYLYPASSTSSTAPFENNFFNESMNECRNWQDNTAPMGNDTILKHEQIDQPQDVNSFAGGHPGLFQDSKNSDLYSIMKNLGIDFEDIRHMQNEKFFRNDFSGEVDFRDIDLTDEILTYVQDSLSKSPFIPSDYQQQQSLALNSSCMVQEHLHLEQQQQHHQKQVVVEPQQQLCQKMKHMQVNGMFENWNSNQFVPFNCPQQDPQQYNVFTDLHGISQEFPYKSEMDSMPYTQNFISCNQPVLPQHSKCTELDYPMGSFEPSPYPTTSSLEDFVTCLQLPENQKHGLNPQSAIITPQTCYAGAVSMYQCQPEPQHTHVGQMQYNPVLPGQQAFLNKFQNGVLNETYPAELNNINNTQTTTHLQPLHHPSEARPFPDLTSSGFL

CCOc1cccc(N)c1
not listed: [19]
inactive: all other assays above

Cn1c(=O)c2[nH]c(Br)nc2n(C)c1=O
active: [1] 26.6 µM
not listed: [3] | [5] | [6] | [7] | [13]
inactive: all other assays above

C=C(C)C1CC=C(C)C(=O)C1 (stereo unspecified)
not listed: [3] | [5] | [6] | [7] | [13]
inactive: all other assays above

CC(=O)OCC(=O)Nc1cc(C#N)cc(NC(=O)COC(C)=O)c1Cl
not listed: [8] | [12] | [13]
inactive: all other assays above

ONc1ccccc1
active: [6] 60.5 µM | [11] 60.5 µM
not listed: [7] | [15] | [16] | [18]
inactive: all other assays above

CCC(C)C(C)=O (stereo unspecified)
active: [6] 67 µM
not listed: [12]
inactive: all other assays above

N#Cc1ccccc1O
not listed: [3] | [11] | [13]
inactive: all other assays above

Cc1c(NC(=O)c2cccnc2)c(=O)n(-c2ccccc2)n1C
not listed: [7] | [12] | [14]
inactive: all other assays above

O=C(Cl)c1ccccc1[N+](=O)[O-]
not listed: [3] | [5] | [6] | [7] | [11]
inactive: all other assays above
